Our source for the inhibition values is PubChem BioAssay AID1259343 (VanderVen Lab, College of Veterinary Medicine, Cornell …, 2017).

SMILES strings stand for the structures. Out of some 6,200 compounds screened, about 2,900 (47%) were called active. Cut-off read from the data, not from the text of the source: active = inhibition above about 50%; inactive = the rest. So high a share suggests a set chosen from earlier hits. Some of the results follow.

As a reminder, the inhibition is the relative decrease from the control value, in per cent.

The assay can be described thus: Mycobacterium tuberculosis growth inhibition, primary screen (AID 1259343). Particulars: inhibition: at 10 µM, stronger effect = higher value; outcome: 10 uM.
Take `CC(C)c1ccc(-c2nnn(CC(=O)c3ccc(O)cc3)n2)cc1`: the inhibition was 55.7% (active).
With `O=c1c(NCc2ccc(F)cc2)nccn1Cc1ccc(Cl)cc1`, the inhibition is 96.5% (active).
The same measure for `O=S(=O)(Nc1cc(Cl)ccc1F)c1cc(Cl)ccc1Cl`: 28.1% (inactive); for `COc1ncc(CN2CCCC(CCc3ccccc3C(F)(F)F)C2)cn1` (stereo not drawn): 77.6% (active).
The result for `CCNC(=S)Nc1ccc(NC(=S)NCC)cc1` reads 63.7% (active).
The same measure for `COC(=O)c1cc(-c2ccc(OC)cc2)on1`: 30.9% (inactive).
Consider `COc1cccc(OCCCCOc2ccc3ccccc3c2)c1`, for which the inhibition was 78.5% (active).
The result for `COc1c2ccccc2nc2occc12` reads 89.7% (active); that for `CC1(C)C2CCC1(C)C(NS(=O)(=O)Cc1ccccc1)C2` (stereo not drawn), 7.59% (inactive).
The result for `O=C(Nc1cccc(-c2cccc(F)c2)c1)C1CCN(CCCn2cccn2)CC1` reads 89.5% (active); that for `O=[N+]([O-])c1cnc(Nc2ccccc2O)c([N+](=O)[O-])c1`, 26.1% (inactive).
The same measure for `CC(Nc1cc(N2CCNCC2)ccc1[N+](=O)[O-])C12CC3CC(CC(C3)C1)C2` (stereo not drawn): 59.9% (active); for `Cn1nnc2c(Nc3ccc(Nc4ccccc4)cc3)ncnc21`: 9.73% (inactive); for `Cc1cc(=O)[nH]c(=S)[nH]1`: 0.31% (inactive).
For the molecule `Cc1[nH]c2ccccc2c1N=Nc1ccc2c(c1)OCO2`, the inhibition is 89.7% (active).
The result for `Cc1nn(C)c(Cl)c1CNc1ccccc1` reads 5.19% (inactive); that for `Cc1cc(=O)[nH]c(-n2nc(C3CC3)cc2NC(=O)C23CC4CC(CC(C4)C2)C3)n1`, 99.1% (active); that for `CC(NC(=O)CN(C)CC(=O)Nc1ccc(Cl)c(Cl)c1)c1ccco1` (stereo not drawn), 86.6% (active).
With `CC(C)COc1ccc(NC(=O)c2nn(C)c(=O)c3ccccc23)cc1Cl`, the inhibition was 24.1% (inactive).
As for `C(=Nn1c(-c2cccs2)csc1=Nc1ccccc1)c1ccccn1`, the inhibition is -1.25% (inactive).
The result for `CN(NC(=O)CC(=O)NN(C)C(=S)c1ccccc1)C(=S)c1ccccc1` reads 102% (active); that for `Nc1cccc(-c2cc(Nc3ccc(Oc4ccccc4)cc3)ncn2)c1`, 9.35% (inactive).
As for `O=C(c1cnn2cccnc12)N1CCOc2ccc(C(O)C(c3ccccc3)c3ccccc3)cc2C1` (stereo not drawn), the inhibition was -21.2% (inactive).
The result for `Nc1nc(-c2ccc3c(c2)OCO3)cs1` reads -28.1% (inactive); that for `Cc1ccc(S(=O)(=O)c2ccc([N+](=O)[O-])o2)cc1`, 102% (active); that for `CCc1ccccc1Oc1nc(NC(C)C)nc2ccsc12`, 31.8% (inactive).
Turning to `COc1cccc(CN(C)Cc2nc(-c3cccs3)no2)c1`, the inhibition was 54.7% (active).
The result for `c1csc(-c2nc(COc3ccc4c(c3)CCC4)co2)c1` reads -21.4% (inactive); that for `CC(O)CNCCCCOc1ccc(OCc2ccccc2)cc1` (stereo not drawn), 96.8% (active).
The same measure for `COc1ccc(CC(=O)N(CC(=O)N2CCc3sccc3C2c2ccc(Cl)cc2Cl)Cc2ccc(F)cc2)cc1` (stereo not drawn): 3.26% (inactive).
The same measure for `COC(=O)c1cccc(OC(=O)c2cc3c(s2)CCCC3)c1`: 22% (inactive); for `Cc1ccc(SCCC(=O)Nc2nnc(-c3cc(C)ccc3C)o2)cc1`: 74.8% (active).
Regarding `COC(=O)c1ccc(NC(=O)CCc2ccncc2)cc1C`, the inhibition is 92.8% (active).
The same measure for `CCOc1ccc(C2=NCC(CSc3n[nH]c(N)n3)S2)cc1` (stereo not drawn): 19.9% (inactive); for `COC(=O)c1ccc(CN(Cc2ccc(C)s2)CC2CCCO2)o1` (stereo not drawn): 73.4% (active); for `CC(C)c1nc(CS(=O)(=O)c2nc3cc(Cl)ccc3s2)no1`: 64.2% (active).
The result for `CC(=O)Nc1cc(C)nn1-c1nc(C)cc(=O)[nH]1` reads 100% (active); that for `Cc1cc(=O)[nH]c(-n2nc(C)cc2NC(=O)Cc2cccc3ccccc23)n1`, 102% (active); that for `O=S1(=O)C(c2ccccc2)=CC1c1ccccc1` (stereo not drawn), 49.3% (inactive).
The same measure for `C=CCN(CC=C)C(=O)CSc1nc(N)cc(=O)[nH]1`: -27.6% (inactive).
For the molecule `NC(=S)c1cccc(Br)c1`, the inhibition is 22.8% (inactive).
The result for `Nc1nc(-c2cc(F)ccc2F)cs1` reads 77.2% (active).
The same measure for `C(=Nn1c(-c2ccccc2)csc1=NC1CCCCC1)c1ccccn1`: -31.1% (inactive).
Consider `O=C(Cc1cc(-c2cc3ccccc3o2)on1)NCc1ccncc1`, for which the inhibition was 75.1% (active).
The same measure for `Cn1cccc1C(=O)OCc1nc2scc(-c3ccccc3)c2c(=O)[nH]1`: 37.5% (inactive); for `CC1CC1C(=O)NC(C)C12CC3CC(CC(C3)C1)C2` (stereo not drawn): 55.2% (active); for `Cc1c(CN2CCCC(CNC(=O)c3cccs3)C2)[nH]c2ccc(Cl)cc12` (stereo not drawn): 78.8% (active).
The result for `OCC1(Cc2ccccc2)CCCN(Cc2ccc(OC(F)(F)F)cc2)C1` (stereo not drawn) reads 20.7% (inactive); that for `NC(N)=NCc1ccc(Cl)cc1Cl`, 74.4% (active).
As to `CC1CCc2ccc(F)cc2N1S(=O)(=O)c1ccc(Cl)s1` (stereo not drawn), the inhibition is 30.3% (inactive).
The result for `O=C1N=C(c2ccccc2)OC1=CC=Cc1ccccc1` reads -12.3% (inactive); that for `COc1ccc(NC(=S)Nc2ccc(OC(F)F)cc2)cn1`, 36.5% (inactive); that for `C=CCNC(=S)NN=C1CCC=C1CCCCC`, 21.5% (inactive).
For the molecule `Cc1cc(NC(=O)c2ccco2)n(-c2nc(C)c(C)c(=O)[nH]2)n1`, the inhibition is 100% (active).
The same measure for `COC(=O)c1cnc(Nc2nc(C(N)Cc3ccc(Cl)cc3)cs2)nc1C(F)(F)F` (stereo not drawn): 85.1% (active).
As for `CNC(=O)c1ccc(OCc2cccc(F)c2)cc1`, the inhibition was 78.6% (active).
The result for `Cc1c(C(=O)O)cnn1-c1ccc(Br)cc1` reads 39.2% (inactive); that for `Cc1cc(=O)[nH]c(-n2nc(C)cc2NC(=O)C(C)(C)Oc2ccc(Cl)cc2)n1`, 101% (active).
The same measure for `Nc1ccc2oc(-c3cncc(Br)c3)nc2c1`: 7.61% (inactive); for `CN(CCOc1ccc(F)cc1)Cc1nc2cc(Cl)ccc2c(=O)[nH]1`: -0.34% (inactive).
The same measure for `CC(C)c1ccc(C(C)NC(=O)c2cccn2C)cc1` (stereo not drawn): 79% (active); for `Cc1ccc2nc3sc(C(=O)O)cc3cc2c1`: 7.83% (inactive).
In the case of `Nc1ccc(Oc2cc(N)cc(Oc3ccccc3)c2)cc1`, the inhibition is -36.6% (inactive).
The result for `CCN=c1scc(-c2ccc(C)c(C)c2)n1N=Cc1ccc2c(c1)OCCO2` reads 70.5% (active); that for `S=c1nnc2c3ccccc3[nH]c2n1CCc1ccccc1`, 18% (inactive); that for `Cc1ccc(-c2csc(-c3ccc(O)cc3)n2)s1`, 11.1% (inactive).
Regarding `O=C(O)c1cc(Br)c2ccccc2c1O`, the inhibition was 96% (active).
The same measure for `Oc1c(C(c2ccc(Br)cc2)N2CCCC2)ccc2cccnc12` (stereo not drawn): 77.3% (active); for `CC1=CC(=NNc2nc3ccccc3[nH]2)CC(C)(C)C1`: 24.5% (inactive).
The same measure for `Cc1cc(=O)[nH]c(-n2nc(C)cc2NC(=O)c2ccc3ccccc3c2)n1`: 94.6% (active).
The same measure for `CCCCN1C(=O)C(=Cc2cccnc2)SC1=Nc1ccc(OC)cc1`: 87.8% (active).
Regarding `CCOc1ccc(OCCCOc2ccccc2OC)cc1`, the inhibition is 9.51% (inactive).
The result for `O=C(Cc1cc(-c2ccc3c(c2)OCO3)on1)NCCC1=CCCCC1` reads 41% (inactive).
Consider `COc1cc(NC(=O)c2ccc(Cl)s2)cc(OC)c1`, for which the inhibition is 3.54% (inactive).
Consider `Cc1c(Br)c(C(F)(F)F)nn1CC(=O)Nc1ccc(Oc2cc([N+](=O)[O-])cc([N+](=O)[O-])c2)cc1`, for which the inhibition was 61.4% (active).
The result for `CCN(CC)c1cc(-c2ccccc2)nc(SCc2cccc(C(=O)O)c2)n1` reads 8.57% (inactive); that for `O=S(=O)(Nc1ccc(C(F)(F)F)cc1)c1cccc(Cl)c1`, 22.9% (inactive).
Turning to `Fc1cccc(-n2[nH]nnc2=S)c1`, the inhibition was 90.8% (active).
The result for `CC(NC(=O)c1cc2c(s1)-c1ccccc1OC2)c1ccc(Br)cc1` (stereo not drawn) reads -1.38% (inactive); that for `O=C(c1csc(COc2ccc(F)cc2F)n1)N1CCCC1`, -0.05% (inactive); that for `CC(C)c1ccc(NC(=O)c2ccc(-c3ccnn3C)c3ccoc23)cc1`, 77.8% (active).
Turning to `CCCCCNC(=O)c1sc2[nH]c(=S)[nH]c(=O)c2c1C`, the inhibition is 36.1% (inactive).
The same measure for `O=C(NC(=S)NC1CCCCCCC1)c1ccco1`: 63.9% (active); for `O=C(CC1Cc2ccccc2C1)N1CCC2(CCc3ccccc32)C1` (stereo not drawn): 31.8% (inactive).
The result for `CCOc1ccc(-c2ccnc(N3CCN(C(=O)C(=O)OC)CC3)n2)cc1` reads 53.2% (active); that for `Cc1ccc(NS(=O)(=O)c2ccc(Cl)cc2F)c(Cl)c1`, 73% (active); that for `Cc1ccc(/C=C/S(=O)(=O)N2CC(C(N)=O)c3ccccc32)cc1` (stereo not drawn), -0.07% (inactive).
The same measure for `FCCCN1CCc2onc(-c3ccc(-c4ccccc4)cc3)c2C1`: 38.4% (inactive); for `CN1CCc2c(sc(NC(=O)c3ccccc3)c2-c2nc3ccccc3s2)C1`: 29.3% (inactive).
In the case of `Cc1ccc(Nc2nnc(SCC(C)C)s2)cc1`, the inhibition was 94.1% (active).
The same measure for `CCCN1C(=O)C(=Cc2ccc(OC)cc2OC)SC1=S`: 2.79% (inactive).
The result for `O=C1c2ccccc2S(=O)(=O)N1c1ccc(Br)cc1` reads -53.1% (inactive).
The result for `Cc1nc(C)c(Cc2ccccc2Cl)c(N2CCN(C(=O)c3cccc(Br)c3)CC2)n1` reads 29.3% (inactive); that for `O=S(=O)(Nc1ccc(F)c(Cl)c1)c1ccc(Cl)cc1F`, 66.8% (active).
With `CN(Cc1cc(Br)ccc1F)C(=O)NCc1ccco1`, the inhibition was -23.8% (inactive).
The same measure for `CCCCCCC(C)=NNc1ccc([N+](=O)[O-])cc1`: 98.5% (active).
Regarding `CCCCCC12CCC(CC(=O)O)(CC1)CC2`, the inhibition was 70.4% (active).
The result for `Fc1ccc(F)c(-c2csc(Nc3ccc4c(c3)OCCO4)n2)c1` reads 22.8% (inactive); that for `Nc1ccc(S(=O)(=O)Nc2ccc([N+](=O)[O-])cc2O)cc1`, 53.9% (active); that for `O=C(NCCc1ccc(Cl)cc1Cl)c1cn[nH]c1`, 91.4% (active).
As for `CCCCc1ccc(C(=O)O)nc1`, the inhibition was 40.9% (inactive).
The result for `COCC(=O)Nc1ccccc1-c1ccc(C(C)C)cc1` reads 48.2% (inactive); that for `CCCCCCc1ccc(C(=O)N2CCSC2c2ccncc2)cc1` (stereo not drawn), 95.1% (active).
